The sample as a whole holds a higher share of hits than the screen did.
Caspase-7 inhib: allosteric or competitive inhibitors of human caspase-7; AID 889; actives 0.02% (n = 75,000); recombinant caspase-7, Ac-DEVD-AFC fluorescence rate; P55210; Potency, µM (series often up to 57.5 µM), usual class: inhibitors; active = well fitted inhibition curve with a large enough effect in the main read-out, with a control signal flat, not every such curve was filed as active; inconclusive = small, poorly fitted or top-dose-only effect, or a change in a side signal
USP2a inh: USP2a (human) protease inhibition; O75604; USP2a enzymatic assay, qHTS inhibition; Potency, µM (top dose mostly 38.3 µM), actives largely listed as inhibitors; actives 0.1% (n = 60,000); also: nearly all actives have a fitted effect of over 60% in size
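20 nM USP2 core + cpd, 30 min RT; add 20 nM Ub-PLA2/20 uM NBD C6-HPC; read Ex460/Em535 at 0 h and 2.5 h. Normalized to NEM; qHTS curve fit/classification.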
Caspase-1 inhib: allosteric or competitive inhibitors of human caspase-1. P29466. Caspase-1 enzyme, Ac-WEHD-AFC fluorogenic rate. Potency, µM (titrated, usually from 57.5 µM), most hits filed as inhibitors. actives 0.03% (n = 75,000). AID 900
ALOX15B inhib: 15-hLO-2 (ALOX15B) enzyme inhibition. actives 0.56% (n = 110,000). purified 15hLO-2, xylenol orange hydroperoxide absorbance. AID 881. Potency, µM (titrated, usually from 57.1 µM), actives largely listed as inhibitors; also: nearly all actives have a fitted effect of over 60% in size
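Purified human 15hLO-2 (50 nM final) preincubated with compounds 15 min at room temperature in 25 mM Hepes pH 7.5, 0.01% Triton X-100, then 45 uM arachidonic acid added for 90 min; hydroperoxide detected via ferrous/xylenol orange, 573/405 nm absorbance ratio.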
ALOX15 inhib: blocks human 15-lipoxygenase activity; P16050; purified 15hLO-1, xylenol orange hydroperoxide absorbance; Potency, µM (highest dose often 57.1 µM), actives largely listed as inhibitors; actives 1.4% (n = 74,000); AID 887; also: nearly all actives have a fitted effect of over 55% in size
Target sequence (P16050 whole entry, looked up): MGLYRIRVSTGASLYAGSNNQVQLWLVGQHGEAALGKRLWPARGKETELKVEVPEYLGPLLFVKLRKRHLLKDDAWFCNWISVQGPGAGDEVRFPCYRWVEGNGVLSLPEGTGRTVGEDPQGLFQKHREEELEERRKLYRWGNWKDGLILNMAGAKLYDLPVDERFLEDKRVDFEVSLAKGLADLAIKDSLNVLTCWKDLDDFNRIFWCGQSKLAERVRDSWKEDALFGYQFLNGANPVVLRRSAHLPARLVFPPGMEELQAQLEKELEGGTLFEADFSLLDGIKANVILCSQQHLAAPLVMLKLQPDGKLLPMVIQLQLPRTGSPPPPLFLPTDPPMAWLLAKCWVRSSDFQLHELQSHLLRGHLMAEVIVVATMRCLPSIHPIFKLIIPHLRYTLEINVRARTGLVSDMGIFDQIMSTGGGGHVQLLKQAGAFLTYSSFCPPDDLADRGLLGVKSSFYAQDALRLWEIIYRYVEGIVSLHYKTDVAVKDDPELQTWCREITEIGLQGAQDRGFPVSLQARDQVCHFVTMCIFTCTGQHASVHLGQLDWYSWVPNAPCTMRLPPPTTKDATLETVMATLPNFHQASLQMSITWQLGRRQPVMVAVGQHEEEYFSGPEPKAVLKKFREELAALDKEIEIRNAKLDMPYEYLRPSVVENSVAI
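Hydroperoxide formed from arachidonic acid (50 uM) by purified human 15hLO-1 (40 nM) oxidizes ferrous iron, and the ferric-xylenol orange complex is read at 573 versus 405 nm. Compounds were preincubated 15 min; reaction ran 6 min at room temperature.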
Large screens that a line does not name were inactive. Unless noted, calls follow the shape of the dose curve; as a rule, active = well fitted curve in the direction sought with a large enough effect; inconclusive = small, poorly fitted or top-dose-only effect, or another doubt; inactive = no such curve, though single readings can be large; an effect the other way counts as inactive or inconclusive.

O=C1CCCCC2CCCCN12 (stereo not drawn)	none (no result: Caspase-7 inhib, USP2a inh, Caspase-1 inhib, ALOX15 inhib)
CC1(C)Cc2[nH]c(=S)c(C#N)cc2CO1	ALOX15B inhib 16µM (no result: Caspase-7 inhib, USP2a inh, Caspase-1 inhib, ALOX15 inhib)
Cc1nc2sccn2c1P(c1c(C)nc2sccn12)c1c(C)nc2sccn12	ALOX15B inhib 25µM
Cc1cc(NC(=O)Nc2cccs2)no1	ALOX15 inhib inconclusive
c1ccn(-c2ccc(N3CCOCC3)cc2)c1	none (no result: Caspase-7 inhib, USP2a inh, Caspase-1 inhib, ALOX15 inhib)
O=C(Nc1ccc(Cl)cc1C(=O)Nc1ccccn1)c1ccco1	ALOX15 inhib 0.16µM
COc1cccc(C(=O)NCC(c2cccnc2)N2CCN(c3ccccc3OC)CC2)c1 (stereo not drawn)	ALOX15 inhib 13µM (no result: USP2a inh, ALOX15B inhib)
O=c1c(-c2ccccc2)nc2cnc(N3CCNCC3)nc2n1-c1ccccc1	Caspase-7 inhib inconclusive, ALOX15 inhib 0.32µM (no result: Caspase-1 inhib)
CCc1ccc(S(=O)(=O)Nc2ccc(O)c(C(=O)O)c2)cc1	none (no result: USP2a inh, ALOX15B inhib)
COC(=O)NC(c1cccc(C)c1)[C@]1(C(C)=O)CCOC1=O (stereo partly drawn)	none (no result: USP2a inh, ALOX15B inhib)
CC1CCC2C(=O)N3C(CCC(C)[C@@H]3c3cccc(N4CCOCC4)c3)C(=O)N2C1c1cccc(Br)c1 (stereo partly drawn)	none (no result: USP2a inh, ALOX15B inhib)
COc1ccccc1NC(=S)NC(=O)CCCOc1ccc(Cl)cc1Cl	ALOX15B inhib 20µM (no result: Caspase-7 inhib, USP2a inh, Caspase-1 inhib, ALOX15 inhib)
COc1ccc(C(=O)NCC(c2cccnc2)N2CCN(c3ccccc3OC)CC2)cc1OC (stereo not drawn)	none (no result: USP2a inh)
c1ccc(/C(=N/Nc2nc3ccccc3s2)c2ccccn2)cc1	none (no result: USP2a inh)
CCOC(=O)c1c(C)nc2sccn12	none
CCc1cccc(NC(=O)Nc2cccs2)c1	ALOX15 inhib 13µM
CO[C@@H]1/C=C\O[C@@]2(C)Oc3c(C)c(O)c4c(c3C2=O)C(=N[C@H]2CC[C@H](O)O[C@@H]2C)C=C(NC(=O)/C(C)=C\C(=O)[C@@H]2C[C@@H]2[C@@H](O)[C@H](C)[C@@H](O)[C@H](C)[C@H](OC(C)=O)[C@@H]1C)C4=O	ALOX15 inhib 2µM (no result: USP2a inh)
CCN(CC)C(C)CN1c2ccccc2Sc2ccccc21 (stereo not drawn)	ALOX15B inhib 13µM, ALOX15 inhib 25µM
N#C[C@@H](Cc1ccc(O)c(O)c1)C(=O)N1CCc2ccccc21	ALOX15B inhib inconclusive, ALOX15 inhib 0.63µM
Cc1cccc(C)c1NC(=O)Nc1cccs1	ALOX15 inhib 25µM
CC1=NOC(=O)/C1=C\c1ccc(-c2cccc(Cl)c2)o1	ALOX15B inhib 2.5µM (no result: Caspase-7 inhib, USP2a inh, Caspase-1 inhib, ALOX15 inhib)
Cc1ccc(C)n1-c1ccc(N2CCOCC2)cc1	ALOX15 inhib 2.5µM
CO/N=C(\C(=O)N[C@@H]1C(=O)N2C(C(=O)O)=C(CSc3nc(=O)c(O)nn3C)CS[C@@H]12)c1csc(N)n1	none

Screening results (PubChem BioAssay)
